Hits are enriched below; roughly 1% of the tested compounds scored in any of these assays.
Mtb hypoxia inh: reduces hypoxia-regulated biosensor signal in M. tuberculosis. M. tuberculosis hypoxia-regulated fluorescent reporter, fluorescence. fluorescence inhibition, % (concentration not given with the values). 0.1% of 300,000 active. AID 1159583; in the data active = fluorescence inhibition mostly above about 23%, no sharp cut-off; inactive = mostly below about 17%
ugtP null kill: compounds lethal to S. aureus RN4220 ugtP deletion mutant; OD600 growth, 16 h; growth inhibition, % (no concentration beside the values); 0.54% of 330,000 active; in the data active = growth inhibition above about 68%;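 also: plate controls were untreated wells for no effect and antibiotic for full effect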
SSB-PriA inh: inhibitors of Klebsiella pneumoniae PriA binding to SSB C-terminal tail | AlphaScreen SSBct-PriA binding, biotinylated peptide | inhibition, % at 33 µM | AID 1272365 | 0.6% of 430,000 active; in the data active = inhibition mostly above about 37%, no sharp cut-off; inactive = mostly below about 20%;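 also: plate controls were negative control peptide for no effect and reference peptide for full effect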
RN4220 kill: kills Staphylococcus aureus RN4220; S. aureus RN4220 growth, OD600, 16 h; inhibition, % (concentration not given with the values); 0.33% of 330,000 active; AID 1259311; in the data active = inhibition above about 85%;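 also: plate controls were untreated cells for no effect and reference antibiotic for full effect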
Mtb bLac sens: beta-lactam sensitization of Mtb H37Rv; 0.27% of 330,000 active; M. tuberculosis H37Rv growth with meropenem, percent inhibition; inhibition, % at 25 µM; AID 434955; call rule not given here;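 also: growth measured after seven days incubation then overnight dye step; 0% = bacteria only wells and 100% = bacteria with antibiotic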
* = called active by the depositor.

For NC(N)=NS(=O)(=O)c1ccc(NC(=S)NC(=O)/C=C/c2ccc(F)cc2)cc1 the results were Mtb hypoxia inh 5, ugtP null kill 2, SSB-PriA inh -6, RN4220 kill 2 and Mtb bLac sens 1.
Cc1sc(NC(=O)c2ccco2)c(C(c2ccccc2)N2CCC(C)CC2)c1C (stereo not given) was read as Mtb hypoxia inh -14, ugtP null kill active, SSB-PriA inh -14, RN4220 kill 85 and Mtb bLac sens 11.
CCOC(=O)C1=C(C)NC(=O)N[C@H]1c1ccc(C(=O)OC)cc1 was read as SSB-PriA inh -7.
`CCCN1CCCc2cc(CCNC(=O)COc3ccccc3F)ccc21` gave SSB-PriA inh 83*.
`Cc1cc(=O)oc2c(O)c(O)ccc12` gave SSB-PriA inh 3.
`CC(=O)NCCc1nc2ccccc2n1Cc1ccc(Cl)cc1Cl` gave SSB-PriA inh -1.
Screening COc1ccc(-c2csc(/C(C#N)=C3\C=CC=CN3C)n2)cc1 returned SSB-PriA inh 142*.
`CCc1ccc(S(=O)(=O)NCc2nn(CCN3CCCC3)c(=O)c3ccccc23)s1` gave SSB-PriA inh 44*.
`O=C(Nc1ccc(S(=O)(=O)N2CCOCC2)cc1)c1ccc([N+](=O)[O-])s1` gave Mtb hypoxia inh 38*, ugtP null kill -2, SSB-PriA inh -9, RN4220 kill 6 and Mtb bLac sens 95.
CCn1cc(C(=O)NCc2ccccc2)c(=O)c2cc(F)c(N3CCN(C(=O)c4ccco4)CC3)cc21 was read as ugtP null kill 40, SSB-PriA inh 13, RN4220 kill 27 and Mtb bLac sens 99.
`CS(=O)(=O)Nc1ccccc1C(=O)OCC(=O)N1CCC(c2ccccc2)=N1` gave Mtb hypoxia inh 33*, ugtP null kill 5, SSB-PriA inh -5, RN4220 kill 4 and Mtb bLac sens -3.
For CC(=O)c1cccc(NC(=O)C2CN(C(C)=O)C2)c1 the results were SSB-PriA inh -16.
Screening CCOC(=O)c1oc2ccccc2c1NC(=O)C1CCCN1S(C)(=O)=O (stereo not given) returned SSB-PriA inh -21.
For O=C(CCCS(=O)(=O)c1ccc(F)cc1)N(C[C@H]1CCCO1)c1nc2ccc(Cl)cc2s1 the results were SSB-PriA inh -9.
Screening Cc1ccc(-c2csc(NC(=O)c3ccc(C)c(S(=O)(=O)N4CCOCC4)c3)n2)cc1 returned SSB-PriA inh 32.
O=C1Nc2ccccc2Oc2cc([N+](=O)[O-])cc(Oc3ccccc3)c21 was read as Mtb hypoxia inh 4, ugtP null kill 86, SSB-PriA inh -2, RN4220 kill 93* and Mtb bLac sens 3.
Screening O=C(CSc1nnc(-c2ccccc2)o1)N1CCCCC1 returned ugtP null kill -2, SSB-PriA inh -3, RN4220 kill 3 and Mtb bLac sens 90.
Screening Cc1cc(N=Nc2ccccc2C(=O)O)c(C)c(C)c1O returned Mtb hypoxia inh 45*, ugtP null kill 3, SSB-PriA inh 11, RN4220 kill 2 and Mtb bLac sens -2.
`COc1ccc(/C=C/C(=O)c2ccc(O)cc2)cc1COc1ccc(F)cc1` gave Mtb hypoxia inh -1, ugtP null kill 87*, SSB-PriA inh 7, RN4220 kill 58 and Mtb bLac sens -5.
Screening CCn1cc(C(=O)Nc2ccccc2-c2ccc(=O)n(C)n2)c(=O)c2ccc(C)nc21 returned SSB-PriA inh -15.
`Cn1ccnc1SCc1ccc(O)c2ncccc12` gave SSB-PriA inh 128*.
Oc1ccccc1-c1nc(NC2CCCC2)c2ccccc2n1 was read as Mtb hypoxia inh -1, ugtP null kill 65, SSB-PriA inh 2, RN4220 kill 38 and Mtb bLac sens 9.
`O=C1C2=C(Nc3ccccc3SC2c2ccco2)c2ccccc21` (stereo not given) gave Mtb hypoxia inh 4, ugtP null kill -17, SSB-PriA inh 48*, RN4220 kill -23 and Mtb bLac sens 25.
Screening CC1(C(=O)NN=Cc2ccc([N+](=O)[O-])o2)CC1(Br)Br (stereo not given) returned Mtb hypoxia inh 1, ugtP null kill 89*, SSB-PriA inh 1 and RN4220 kill 82.
`CC1CN(C)C(C)CC1OC(=O)C(c1ccccc1)c1ccccc1` (stereo not given) gave Mtb hypoxia inh 4, ugtP null kill 86*, SSB-PriA inh -5, RN4220 kill 1 and Mtb bLac sens 0.
`Cc1ccc(CCC(=O)Nc2ccc(Cl)c([N+](=O)[O-])c2)o1` gave SSB-PriA inh 48*.
For Fc1ccc(NC(=S)NN=Cc2ccccc2Cl)cc1 the results were Mtb hypoxia inh -6, ugtP null kill 86*, SSB-PriA inh 0 and RN4220 kill -4.
Screening Cc1ccccc1N1CCN(Cc2ccc(O)c3ncccc23)CC1 returned SSB-PriA inh 87*.
O=C(c1cnn2c(C(F)(F)F)cc(-c3ccccc3)nc12)N1CCCCC1c1cccnc1 (stereo not given) was read as Mtb hypoxia inh -11, ugtP null kill -1, SSB-PriA inh 2, RN4220 kill -2 and Mtb bLac sens 21.
Screening Cn1c(COc2ccc(Cl)cc2)nnc1SCC(=O)NC1CC1 returned Mtb hypoxia inh 34*, ugtP null kill 3, SSB-PriA inh 1, RN4220 kill 5 and Mtb bLac sens -6.
`c1ccc(CSc2n[nH]c(-c3ccccn3)n2)cc1` gave SSB-PriA inh 59*.
For CN(c1ccsc1C(=O)Nc1ccc(Cl)c(C(F)(F)F)c1)S(=O)(=O)c1ccccc1 the results were SSB-PriA inh -8.
For CC(C)S(=O)(=O)c1ccc(CC(=O)NCCc2nc(-c3cccs3)cn2C)cc1 the results were SSB-PriA inh -15.
For CCC[C@@H](CN1CCC[C@H]1CN1C(N)=NC[C@H]1CC(C)C)N1C[C@@H]([C@H](C)CC)N(CCCC2CCCC2)C1=N the results were ugtP null kill 101*, SSB-PriA inh -1, RN4220 kill 101* and Mtb bLac sens 100.
For Cc1cc(N2CCN(c3ccc([N+](=O)[O-])c4cccnc34)CC2)c2ccccc2n1 the results were Mtb hypoxia inh -8, ugtP null kill 3, SSB-PriA inh -1, RN4220 kill 0 and Mtb bLac sens 5.
`O=C(COc1ccccc1Cl)Nc1nnc(S(=O)(=O)N2CCCC2)s1` gave Mtb hypoxia inh 6, ugtP null kill 14, SSB-PriA inh 85*, RN4220 kill 1 and Mtb bLac sens 4.
`Cc1ccc(S(=O)(=O)N2[C@@H](c3ccc(C(C)(C)C)cc3)C(C(=O)O)=CC[C@H]2c2ccc(C(C)C)cc2)cc1` gave Mtb hypoxia inh -1, ugtP null kill 88*, SSB-PriA inh 1, RN4220 kill 97* and Mtb bLac sens 2.
`COc1ccc(OC)c(S(=O)(=O)NCCc2cn3ccc(C)cc3n2)c1` gave SSB-PriA inh -4.

High-throughput results as filed in PubChem BioAssay.
